Inconclusive results are not listed. Activity calls are given as the source filed them. The calls were made as follows, unless noted: active = hit-call score of the fitted dose curve at least 0.9, where 1 is the maximum; inactive = score below 0.9.
Experiments:
[1] = biological target: Glucocorticoid receptor (Homo sapiens) (UniProt P04150); experiment: ATG_GR_TRANS: Attagene TRANS-FACTORIAL HepG2 Assay for human Glucocorticoid Receptor (GR) (AID 2282978; active = hit-call score of the fitted dose curve at least 0.9, where 1 is the maximum;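 also: activators score as hits since higher reporter transcript over DMSO is fitted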); settings: HepG2 Attagene TRANS GR reporter, mRNA transcription
Summary of the method: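 Exogenous NR-GAL4 fusion activity was assessed through induced GAL4-UAS reporter transcripts in transfected human HepG2 cells, quantified after 24 h by RT-PCR and fluorescent capillary electrophoresis with DMSO as baseline.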

[2] = biological target: Hepatocyte nuclear factor 4-alpha (Homo sapiens) (UniProt P41235); experiment: ATG_HNF4a_TRANS: Attagene TRANS-FACTORIAL HepG2 Assay for human Hepatocyte Nuclear Factor 4 alpha (HNF4a) (AID 2282982; active = hit-call score of the fitted dose curve at least 0.9, where 1 is the maximum); settings: HepG2 HNF4a transactivation reporter, mRNA readout
Summary of the method: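 HepG2 cells transiently transfected with multiplexed GAL4-UAS reporter units responsive to chimeric NR-GAL4 proteins; compound exposure 24 h. Reporter mRNA quantified by RT-PCR, 6-FAM labelling, HpaI digestion and capillary electrophoresis; gain of signal versus DMSO baseline.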

[3] = ATG_M_06_TRANS: Attagene TRANS-FACTORIAL HepG2 Assay for M06 Transcription Factor (Internal Marker) (AID 2282983; active = hit-call score of the fitted dose curve at least 0.9, where 1 is the maximum;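 also: reporter transcript level by RT-PCR then capillary electrophoresis fluorescence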); settings: HepG2 Attagene TRANS M06 internal marker reporter
Summary of the method: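 HepG2 cells transiently transfected with GAL4-UAS multiple reporter units, dosed 24 h. Reporter RNA reverse-transcribed, PCR-amplified, 6-FAM-labeled, HpaI-digested and quantified by capillary electrophoresis; this internal-marker signal fitted upward relative to DMSO.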

[4] = biological target: Nuclear receptor subfamily 4 group A member 2 (Homo sapiens) (UniProt P43354); experiment: ATG_NURR1_TRANS: Attagene TRANS-FACTORIAL HepG2 Assay for human Nuclear Receptor Related Protein 1 (NURR1) (AID 2282985; active = hit-call score of the fitted dose curve at least 0.9, where 1 is the maximum); settings: HepG2 Attagene TRANS reporter, mRNA readout
Summary of the method: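 HepG2 cells transiently transfected with GAL4-UAS reporter units and chimeric NR-Gal4 constructs; chemical exposure 24 h. Reporter mRNA quantified by RT-PCR, fluorescent labelling and capillary electrophoresis; gain of signal fitted relative to DMSO baseline.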

[5] = biological target: Transcriptional activator Myb (Homo sapiens) (UniProt P10242); experiment: ATG_Myb_CIS: Attagene CIS-FACTORIAL HepG2 Assay for human Myeloblastosis (Myb) Proto-Oncogene Transcription Factor (AID 2282986); settings: HepG2 Attagene CIS-FACTORIAL Myb reporter transcription; actives raise or lower the signal
Summary of the method: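 In this HepG2 transient-transfection format, cis-regulated reporter mRNA is quantified 24 h post-dosing by RT-PCR with capillary electrophoresis, fitted bidirectionally to DMSO baseline.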

[6] = biological target: Nuclear respiratory factor 1 (Homo sapiens) (UniProt Q16656); experiment: ATG_NRF1_CIS: Attagene CIS-FACTORIAL HepG2 Assay for human Nuclear Respiratory Factor 1 (NRF1) Orphan Gene (AID 2282987); settings: HepG2 NRF1 cis-element reporter, Attagene multiplex; actives raise or lower the signal
Summary of the method: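 Using DMSO as baseline, gain- or loss-of-signal was fitted for reporter mRNA levels in HepG2 cells transiently transfected with cis-regulated reporter units. Samples were taken 24 h after dosing and read by RT-PCR with capillary electrophoresis.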

[7] = biological target: Myc proto-oncogene protein (Homo sapiens) (UniProt P01106); experiment: ATG_Myc_CIS: Attagene CIS-FACTORIAL HepG2 Assay for human Myelocytomatosis (Myc) Proto-Oncogene Transcription Factor (AID 2282990); settings: HepG2, Attagene cis-reporter transcription factor activity; actives raise or lower the signal
Summary of the method: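 DMSO-normalised, bidirectionally fitted reporter mRNA signal. HepG2 cells transfected with cis reporter constructs, treated 24 h; transcripts detected by RT-PCR, 6-FAM primer extension and CE.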

[8] = ATG_NRF2_ARE_CIS: Attagene CIS-FACTORIAL HepG2 Assay for human Nuclear Factor Erythroid 2 Related Factor 2 (NFR2) response to Antioxidant Response Elements (ARE) (AID 2282992); settings: HepG2 Attagene ARE/NRF2 reporter, transcription factor activity; actives raise or lower the signal;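 as to AC50: reporter mRNA level measured by RT-PCR and capillary electrophoresis fluorescence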
Summary of the method: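 Multiplexed reporter mRNA profiling in HepG2 after a 24 h chemical exposure. Curves fitted in both directions relative to DMSO negative control.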

[9] = ATG_Oct_MLP_CIS: Attagene CIS-FACTORIAL HepG2 Assay for human Octamer-Binding Transcription Factor (Oct) (AID 2282993); settings: HepG2 Attagene cis-factorial Oct reporter, mRNA; actives raise or lower the signal
Summary of the method: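 Multiplexed cis-reporter assay in human liver HepG2 cells, 24 h incubation. Reporter RNA amplified and labelled, then resolved by capillary electrophoresis; DMSO serves as negative control and baseline.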

[10] = biological target: Cellular tumor antigen p53 (Homo sapiens) (UniProt P04637); experiment: ATG_p53_CIS: Attagene CIS-FACTORIAL HepG2 Assay for human p53 Transcription Factor (AID 2282994); settings: HepG2 p53 cis-element reporter, Attagene mRNA; actives raise or lower the signal
Summary of the method: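 Multiplexed reporter mRNA assay in human HepG2 liver cells; cis-regulated units report endogenous factor activity. Values come from bidirectional curve fitting against DMSO negative control after 24 h treatment.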

[11] = ATG_M_32_TRANS: Attagene TRANS-FACTORIAL HepG2 Assay for M32 Transcription Factor (Internal Marker) (AID 2282984; active = hit-call score of the fitted dose curve at least 0.9, where 1 is the maximum;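 also: transcript level of a background control reporter unit measured by RT-PCR and capillary electrophoresis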); settings: HepG2 Attagene TRANS M32 internal marker reporter
Summary of the method: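 HepG2 cells transiently transfected with multiple GAL4-UAS reporter transcription units, dosed for 24 hours; reporter mRNA quantified by RT-PCR, 6-FAM primer extension, HpaI digestion and capillary electrophoresis. Gain-of-signal fitted versus DMSO baseline; internal background-control marker.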

[12] = ATG_NFI_CIS: Attagene CIS-FACTORIAL HepG2 Assay for human Nuclear Factor I (NFI) (AID 2282989); settings: HepG2 cis-regulatory reporter, NFI response element transcription; actives raise or lower the signal
Summary of the method: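 HepG2, transient MRTU, 24 h exposure; RNA→cDNA→PCR→FAM label→HpaI→CE fluorescence. Bidirectional fit, DMSO = baseline.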

[13] = ATG_NF_kB_CIS: Attagene CIS-FACTORIAL HepG2 Assay for human Nuclear Factor Kappa B (NF-kB) (AID 2282991); settings: HepG2 Attagene cis-factorial NF-kB reporter mRNA; actives raise or lower the signal
Summary of the method: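 Endpoint from a 52-component multiplexed HepG2 reporter panel: cis-regulated transcription units transiently transfected, 24 h dosing, reporter mRNA quantified by RT-PCR and capillary electrophoresis, scored as increase or decrease against DMSO.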

[14] = BSK_3C_TissueFactor: BioMAP Diversity Plus: 3C Assay for Tissue Factor Biomarker Activity (AID 2282997); settings: BioMAP 3C HUVEC, tissue factor biomarker readout; actives raise or lower the signal
Summary of the method: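 HUVEC were treated 24 h, then surface tissue factor measured by ELISA and fitted bidirectionally against DMSO. Parallel SRB total-protein staining assessed overt cytotoxicity at the same time point.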

[15] = BSK_3C_uPAR: BioMAP Diversity Plus: 3C Assay for Urokinase-type plasminogen activator receptor (uPAR) Biomarker Activity (AID 2282998); settings: BioMAP 3C HUVEC, uPAR biomarker ELISA; actives raise or lower the signal
Summary of the method: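 Dose primary human umbilical vein endothelial cells, incubate 24 h, measure cell-surface uPAR by ELISA, then fit the signal in both directions against the DMSO negative control.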

[16] = BSK_3C_VCAM1: BioMAP Diversity Plus: 3C Assay for Vascular cell adhesion molecule 1 (VCAM1) Biomarker Activity (AID 2282999); settings: BioMAP 3C HUVEC, VCAM1 ELISA, cytokine-stimulated; actives raise or lower the signal
Summary of the method: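 Human umbilical vein endothelial cells were dosed with compound for 24 h, after which cell-surface VCAM-1 was quantified by ELISA. Bidirectional curve fitting used DMSO as negative control and activity baseline.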

[17] = BSK_4H_Eotaxin3: BioMAP Diversity Plus: 4H Assay for Eotaxin 3 Biomarker Activity (AID 2283000); settings: primary human endothelial cells (HUVEC); actives raise or lower the signal;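 also: CCL26 protein level quantified by ELISA in parallel with SRB cytotoxicity check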
Summary of the method: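 Eotaxin-3 (CCL26) levels were measured by ELISA in HUVEC primary cultures 24 h post-dosing. Gain or loss of signal was fitted in both directions, with DMSO serving as baseline and negative control.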

[18] = biological target: Bile acid receptor (Homo sapiens) (UniProt Q96RI1); experiment: ATG_FXR_TRANS: Attagene TRANS-FACTORIAL HepG2 Assay for Farnesoid X Receptor (FXR) (AID 2282979; active = hit-call score of the fitted dose curve at least 0.9, where 1 is the maximum;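 also: hits raise reporter mRNA above DMSO so AC50 marks FXR activation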); settings: HepG2 Attagene TRANS FXR-GAL4 reporter transcription
Summary of the method: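 HepG2 cells were transiently transfected with GAL4-UAS reporters driven by chimeric NR-Gal4 proteins and dosed for 24 h. Reporter mRNA was quantified by RT-PCR, fluorescent labelling, HpaI digestion and capillary electrophoresis, with gain of signal scored versus DMSO.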

[19] = biological target: Oxysterols receptor LXR-alpha (Homo sapiens) (UniProt Q13133); experiment: ATG_LXRa_TRANS: Attagene TRANS-FACTORIAL HepG2 Assay for human Liver X Receptor alpha (LXRa) (AID 2282980; active = hit-call score of the fitted dose curve at least 0.9, where 1 is the maximum); settings: HepG2 Attagene TRANS reporter, LXRa transactivation
Summary of the method: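 HepG2 cells transiently transfected with GAL4-UAS reporter units for chimeric NR-Gal4 proteins, exposed to chemicals for 24 h. Reporter mRNA quantified by RT-PCR and capillary electrophoresis; gain of signal fitted relative to DMSO.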

[20] = biological target: Oxysterols receptor LXR-beta (Homo sapiens) (UniProt P55055); experiment: ATG_LXRb_TRANS: Attagene TRANS-FACTORIAL HepG2 Assay for human Liver X Receptor beta (LXRb) (AID 2282981; active = hit-call score of the fitted dose curve at least 0.9, where 1 is the maximum); settings: HepG2 Attagene TRANS GAL4-LXRb reporter, mRNA
Summary of the method: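 HepG2 cells transiently transfected with multiple reporter transcription units carrying chimeric NR-Gal4 proteins acting on GAL4-UAS reporters; compound exposure 24 h. Reporter mRNA quantified by RT-PCR, 6-FAM labelling, HpaI digestion and capillary electrophoresis; gain of signal versus DMSO.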

Measured: AC50

Chain of Transcriptional activator Myb (Homo sapiens) (P10242 whole entry, looked up): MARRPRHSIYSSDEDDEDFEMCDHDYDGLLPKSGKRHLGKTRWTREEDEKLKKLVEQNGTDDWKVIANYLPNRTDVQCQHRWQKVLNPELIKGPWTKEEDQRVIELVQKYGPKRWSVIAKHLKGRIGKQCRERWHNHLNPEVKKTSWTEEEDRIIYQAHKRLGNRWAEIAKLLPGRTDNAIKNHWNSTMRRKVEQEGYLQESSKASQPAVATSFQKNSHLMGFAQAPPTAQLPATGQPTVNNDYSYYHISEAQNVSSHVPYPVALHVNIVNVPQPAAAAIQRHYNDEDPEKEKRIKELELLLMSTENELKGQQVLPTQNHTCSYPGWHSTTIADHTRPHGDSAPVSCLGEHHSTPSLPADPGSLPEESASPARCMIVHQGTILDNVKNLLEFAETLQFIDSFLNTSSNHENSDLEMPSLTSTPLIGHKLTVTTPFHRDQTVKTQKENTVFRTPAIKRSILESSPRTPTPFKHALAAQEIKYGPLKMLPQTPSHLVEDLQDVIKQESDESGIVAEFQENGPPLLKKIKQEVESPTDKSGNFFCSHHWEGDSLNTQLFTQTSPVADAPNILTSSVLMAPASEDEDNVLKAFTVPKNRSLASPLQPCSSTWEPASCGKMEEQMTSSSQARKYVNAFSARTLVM
Chain of Oxysterols receptor LXR-beta (Homo sapiens) (P55055 whole entry, looked up, the tested form may be a part): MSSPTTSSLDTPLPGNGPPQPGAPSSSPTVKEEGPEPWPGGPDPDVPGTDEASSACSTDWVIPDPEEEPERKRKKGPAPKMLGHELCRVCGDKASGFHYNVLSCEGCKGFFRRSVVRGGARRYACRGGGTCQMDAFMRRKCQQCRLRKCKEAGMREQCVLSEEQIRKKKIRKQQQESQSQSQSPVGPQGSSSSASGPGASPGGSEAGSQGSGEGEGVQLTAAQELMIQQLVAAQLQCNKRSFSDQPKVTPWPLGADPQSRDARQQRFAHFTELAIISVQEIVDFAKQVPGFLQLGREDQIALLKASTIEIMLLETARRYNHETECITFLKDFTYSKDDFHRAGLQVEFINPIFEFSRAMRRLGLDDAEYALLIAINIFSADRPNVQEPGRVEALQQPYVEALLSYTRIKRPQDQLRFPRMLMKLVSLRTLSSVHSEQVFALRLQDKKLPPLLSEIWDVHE
Chain of Nuclear respiratory factor 1 (Homo sapiens) (Q16656 whole entry, looked up): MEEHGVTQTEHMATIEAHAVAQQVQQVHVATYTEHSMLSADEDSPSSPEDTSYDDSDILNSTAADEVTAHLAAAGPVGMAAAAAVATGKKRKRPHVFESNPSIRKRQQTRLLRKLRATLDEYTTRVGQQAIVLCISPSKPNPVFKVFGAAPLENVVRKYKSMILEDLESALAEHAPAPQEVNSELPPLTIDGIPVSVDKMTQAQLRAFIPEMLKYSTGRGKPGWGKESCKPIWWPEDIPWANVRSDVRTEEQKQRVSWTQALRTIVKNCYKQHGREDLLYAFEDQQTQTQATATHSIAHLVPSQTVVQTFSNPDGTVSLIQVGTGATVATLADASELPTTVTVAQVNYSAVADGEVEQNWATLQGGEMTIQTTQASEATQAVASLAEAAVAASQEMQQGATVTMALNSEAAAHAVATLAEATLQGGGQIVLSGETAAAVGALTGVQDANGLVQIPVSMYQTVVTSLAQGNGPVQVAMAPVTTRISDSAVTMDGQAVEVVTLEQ
Chain of Myc proto-oncogene protein (Homo sapiens) (P01106 whole entry, looked up): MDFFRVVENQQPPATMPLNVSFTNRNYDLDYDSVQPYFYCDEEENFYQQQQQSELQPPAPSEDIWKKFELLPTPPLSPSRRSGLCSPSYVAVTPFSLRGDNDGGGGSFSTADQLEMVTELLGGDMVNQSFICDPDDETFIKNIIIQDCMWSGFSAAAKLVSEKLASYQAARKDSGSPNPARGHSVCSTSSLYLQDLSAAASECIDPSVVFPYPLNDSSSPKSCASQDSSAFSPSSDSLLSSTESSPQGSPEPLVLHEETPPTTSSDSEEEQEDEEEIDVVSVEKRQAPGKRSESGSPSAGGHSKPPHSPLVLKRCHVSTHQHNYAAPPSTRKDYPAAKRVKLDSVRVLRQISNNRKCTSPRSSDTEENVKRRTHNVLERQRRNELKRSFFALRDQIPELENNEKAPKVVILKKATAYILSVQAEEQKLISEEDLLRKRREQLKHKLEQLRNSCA
Chain of Hepatocyte nuclear factor 4-alpha (Homo sapiens) (P41235 whole entry, looked up, the tested form may be a part): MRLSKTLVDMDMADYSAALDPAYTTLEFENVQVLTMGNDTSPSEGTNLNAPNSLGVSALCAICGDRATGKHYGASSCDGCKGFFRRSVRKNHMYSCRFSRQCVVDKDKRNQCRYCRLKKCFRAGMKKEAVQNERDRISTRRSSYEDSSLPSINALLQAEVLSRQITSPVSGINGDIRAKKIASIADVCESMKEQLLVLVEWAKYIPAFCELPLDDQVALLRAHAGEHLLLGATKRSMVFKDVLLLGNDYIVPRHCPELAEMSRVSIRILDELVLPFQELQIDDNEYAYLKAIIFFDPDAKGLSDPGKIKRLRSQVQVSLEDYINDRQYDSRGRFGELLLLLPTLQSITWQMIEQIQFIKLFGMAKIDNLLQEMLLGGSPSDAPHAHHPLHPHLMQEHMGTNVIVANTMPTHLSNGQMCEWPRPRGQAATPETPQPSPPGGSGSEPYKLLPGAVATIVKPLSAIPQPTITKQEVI
Chain of Glucocorticoid receptor (Homo sapiens) (P04150 whole entry, looked up, the tested form may be a part): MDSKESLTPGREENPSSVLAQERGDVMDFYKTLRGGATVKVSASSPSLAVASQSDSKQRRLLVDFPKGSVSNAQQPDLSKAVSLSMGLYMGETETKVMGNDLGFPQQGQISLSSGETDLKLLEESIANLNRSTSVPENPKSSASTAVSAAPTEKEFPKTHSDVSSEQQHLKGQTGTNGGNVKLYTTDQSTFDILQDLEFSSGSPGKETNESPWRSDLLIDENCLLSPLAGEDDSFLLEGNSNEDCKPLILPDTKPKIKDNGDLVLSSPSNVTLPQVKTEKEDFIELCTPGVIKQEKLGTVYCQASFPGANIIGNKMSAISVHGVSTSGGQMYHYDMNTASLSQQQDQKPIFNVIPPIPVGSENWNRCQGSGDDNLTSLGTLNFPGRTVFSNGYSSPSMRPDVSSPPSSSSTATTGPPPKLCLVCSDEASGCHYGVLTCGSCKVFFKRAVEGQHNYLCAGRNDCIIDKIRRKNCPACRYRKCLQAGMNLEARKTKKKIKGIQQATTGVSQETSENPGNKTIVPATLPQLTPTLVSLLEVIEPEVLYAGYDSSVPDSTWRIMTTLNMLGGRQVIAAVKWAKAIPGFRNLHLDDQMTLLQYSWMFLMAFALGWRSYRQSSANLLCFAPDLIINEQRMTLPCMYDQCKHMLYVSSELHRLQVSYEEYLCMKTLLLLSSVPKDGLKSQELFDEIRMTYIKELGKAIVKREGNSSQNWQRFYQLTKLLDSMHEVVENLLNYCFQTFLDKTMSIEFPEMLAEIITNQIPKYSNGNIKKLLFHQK
Chain of Cellular tumor antigen p53 (Homo sapiens) (P04637 whole entry, looked up): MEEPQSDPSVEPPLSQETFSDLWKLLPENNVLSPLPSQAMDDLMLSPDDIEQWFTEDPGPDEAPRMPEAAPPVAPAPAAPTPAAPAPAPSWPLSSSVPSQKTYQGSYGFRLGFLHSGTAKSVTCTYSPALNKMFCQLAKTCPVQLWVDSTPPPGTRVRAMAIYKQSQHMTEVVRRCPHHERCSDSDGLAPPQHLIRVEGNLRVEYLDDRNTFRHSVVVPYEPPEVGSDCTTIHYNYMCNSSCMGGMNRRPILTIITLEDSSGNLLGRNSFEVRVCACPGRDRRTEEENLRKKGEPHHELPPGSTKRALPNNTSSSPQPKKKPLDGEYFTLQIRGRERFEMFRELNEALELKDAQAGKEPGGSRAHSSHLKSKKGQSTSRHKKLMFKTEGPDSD
Chain of Nuclear receptor subfamily 4 group A member 2 (Homo sapiens) (P43354 whole entry, looked up, the tested form may be a part): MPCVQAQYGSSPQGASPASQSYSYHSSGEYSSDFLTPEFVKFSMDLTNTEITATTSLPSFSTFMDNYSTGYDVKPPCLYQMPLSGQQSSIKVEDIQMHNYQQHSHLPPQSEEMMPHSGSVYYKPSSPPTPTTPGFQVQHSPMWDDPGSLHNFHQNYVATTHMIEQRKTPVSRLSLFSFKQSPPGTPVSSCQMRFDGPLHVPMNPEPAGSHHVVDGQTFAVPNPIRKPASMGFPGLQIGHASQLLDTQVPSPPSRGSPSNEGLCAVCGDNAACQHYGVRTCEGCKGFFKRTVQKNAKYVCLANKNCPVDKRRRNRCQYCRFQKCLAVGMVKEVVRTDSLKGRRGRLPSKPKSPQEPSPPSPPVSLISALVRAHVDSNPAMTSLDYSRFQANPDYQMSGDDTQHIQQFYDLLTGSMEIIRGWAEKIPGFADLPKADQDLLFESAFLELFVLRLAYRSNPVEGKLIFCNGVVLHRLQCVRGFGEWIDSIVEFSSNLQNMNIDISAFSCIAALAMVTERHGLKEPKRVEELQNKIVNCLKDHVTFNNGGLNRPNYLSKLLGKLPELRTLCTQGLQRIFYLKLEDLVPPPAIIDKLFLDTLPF
Chain of Oxysterols receptor LXR-alpha (Homo sapiens) (Q13133 whole entry, looked up, the tested form may be a part): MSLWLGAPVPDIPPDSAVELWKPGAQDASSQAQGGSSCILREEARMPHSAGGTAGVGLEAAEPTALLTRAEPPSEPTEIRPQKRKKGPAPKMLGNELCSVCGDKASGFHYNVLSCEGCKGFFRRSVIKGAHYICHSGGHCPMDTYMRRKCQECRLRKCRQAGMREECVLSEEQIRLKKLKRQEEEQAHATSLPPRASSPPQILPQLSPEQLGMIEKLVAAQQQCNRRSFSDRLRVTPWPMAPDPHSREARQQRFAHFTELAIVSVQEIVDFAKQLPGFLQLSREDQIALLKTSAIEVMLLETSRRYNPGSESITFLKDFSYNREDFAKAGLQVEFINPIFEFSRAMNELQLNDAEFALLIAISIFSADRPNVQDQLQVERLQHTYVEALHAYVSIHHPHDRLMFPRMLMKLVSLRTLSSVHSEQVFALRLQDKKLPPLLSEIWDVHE

CC(=O)Nc1ccc2c(c1)Cc1cc(NC(C)=O)ccc1-2
inactive: [1] | [2] | [3] | [4] | [5] | [6] | [7] | [8] | [9] | [10]

CCCCC(CC)COC(=O)c1ccccc1 (centres undefined)
inactive: [1] | [11] | [4] | [5] | [12] | [7] | [13] | [8] | [9]

CC(C)C(=O)C(C)C
inactive: [1] | [2] | [3] | [11] | [4] | [5] | [6] | [12] | [7] | [13] | [10] | [14] | [15] | [16] | [17]
active: [8] 27.1 µM | [9] 29.2 µM

O=c1[nH]c(=O)c2[nH]c(=O)[nH]c2[nH]1
inactive: [1] | [3] | [4] | [5] | [6] | [12] | [7] | [13] | [8] | [10]

OCCCS
inactive: [1] | [2] | [11] | [4] | [5] | [6] | [12] | [7] | [13] | [8] | [9] | [10]

c1cc(N(CC2CO2)CC2CO2)ccc1OCC1CO1 (centres undefined)
active: [12] 27 µM | [7] 163 µM | [13] 48.4 µM | [8] 25.4 µM | [9] 20.3 µM
inactive: [18] | [19] | [20] | [2] | [3] | [5] | [6]

CC/C=C\C/C=C\C/C=C\CCCCCCCC(=O)O
inactive: [18] | [19] | [20] | [3] | [11] | [5] | [6] | [12] | [7] | [9]
active: [8] 48.2 µM

C=C(C)C(=O)OCCOc1ccccc1
inactive: [1] | [2] | [3] | [4] | [5] | [12] | [7] | [9]
active: [8] 67.1 µM

CCCCCCCCCCCSCC(=O)O
inactive: [1] | [3] | [11] | [5] | [12] | [7] | [13] | [8] | [10]
active: [4] 23 µM | [6] 77.7 µM | [9] 79.2 µM

CC(=O)c1ccc2c(c1)CCCC2
inactive: [1] | [20] | [11] | [5] | [6] | [12] | [7] | [13] | [8] | [9] | [10]

SCCc1cnccn1
active: [13] 47.7 µM | [10] 46.4 µM
inactive: [1] | [2] | [3] | [4] | [5] | [6] | [12] | [8] | [9]
